Assay results taken from PubChem BioAssay (Tox21).
The source made the active and inactive calls. Unless noted, the call rests on the fitted dose curve; in most records, active means well fitted curve in the direction sought with a large enough effect in the repeat runs; inconclusive means weak or mixed curves; inactive means no such curve, though single readings can be large; an effect the other way counts as inactive or inconclusive.

Columns and labels:
[1] = qHTS assay for small molecules that induce genotoxicity in human embryonic kidney cells expressing luciferase-tagged ATAD5 (AID 651632); further: nearly all actives have a fitted effect of over 15% in size; further: potency means the concentration at half of the fitted maximal effect
How it was run: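 Cells were seeded at 2,000 per well, dosed with compound, and incubated 16 hr at 37C in 5% CO2. Luciferase activity was then quantified after a 30 min room-temperature incubation with Amplite.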

[2] = qHTS assay for small molecule agonists of the p53 signaling pathway - cell viability (AID 651633; calls by dose curve; further: nearly all actives have a fitted effect of over 30% in size; further: potency means the concentration at half of the fitted maximal effect)
How it was run: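 Viability counter-read: CellTiter-Glo luminescence (30 min, room temperature) in the same p53RE-bla plates. These plates had been exposed to compounds for 16 h at 37 C.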

[3] = qHTS assay for small molecules that induce genotoxicity in human embryonic kidney cells expressing luciferase-tagged ATAD5 - cell viability (AID 651634; calls by dose curve; further: nearly all actives have a fitted effect of over 25% in size; further: potency means the concentration at half of the fitted maximal effect)
How it was run: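 Cells (HEK293T, luciferase-tagged ATAD5) are seeded at 2,000 per well, dosed with compound or DMSO vehicle, and incubated 15.5 hr at 37C and 5% CO2. CellTiter-Fluor is added for 30 min before fluorescence is measured.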

[4] = qHTS assay for small molecule disruptors of the mitochondrial membrane potential - cell viability (AID 720634; calls by dose curve;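 further: human HepG2 liver cancer cells; series mostly up to about 83 µM; nearly all actives have a fitted effect of over 20% in size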)
How it was run: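 Cytotoxicity was measured by ATP quantitation in HepG2 wells that had first been treated with compound for 1 hr and stained with m-MPI dye; CellTiter-Glo incubation was 30 min at room temperature.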

[5] = qHTS assay to test for compound auto fluorescence at 590 nm (red) in HepG2 cells (AID 720674)
How it was run: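 1 hr compound incubation on HepG2 cells, 37 C, 5% CO2; plate read ex 540 nm / em 590 nm; intensities reported as Rose Bengal sodium equivalents.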

[6] = qHTS assay to test for compound auto fluorescence at 535 nm (green) in HepG2 cells (AID 720675)
[7] = qHTS assay to test for compound auto fluorescence at 460 nm (blue) in HEK293 cells (AID 720678)
How it was run: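 HEK293 cells (2,000/well, medium with 10% dialyzed FBS) attached 4-5 hr, then exposed to compound overnight at 37C, 5% CO2. Blue fluorescence read at 405/460 nm, with triamterene as reference fluorophore.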

[8] = qHTS assay to test for compound auto fluorescence at 590 nm (red) in HEK293 cells (AID 720679)
How it was run: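 HEK293 cells (2,000/well, 10% dialyzed FBS) attached 4-5 hr, then dosed with compound or DMSO and incubated overnight at 37C, 5% CO2. Red fluorescence read at 540/590 nm, Rose Bengal sodium as reference fluorophore.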

[9] = qHTS assay to test for compound auto fluorescence at 535 nm (green) in HEK293 cells (AID 720680)
[10] = qHTS assay to test for compound auto fluorescence at 460 nm (blue) in HEK293 cell free culture (AID 720681)
How it was run: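 Blue fluorescence (Ex 405/Em 460 nm, triamterene-equivalent) was read immediately after pin transfer of compound or DMSO into medium (DMEM, 10% FBS) without cells.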

[11] = qHTS assay to test for compound auto fluorescence at 535 nm (green) in HEK293 cell free culture (AID 720682)
How it was run: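 Fluorescein serves as the green reference fluorophore; each compound's intrinsic emission at 535 nm (excitation 485 nm) is reported as an equivalent amount of that dye, measured in serum-containing DMEM without cells.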

[12] = qHTS assay to test for compound auto fluorescence at 590 nm (red) in HEK293 cell free culture (AID 720683)
How it was run: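 Red-channel autofluorescence of compounds in culture medium (DMEM, 10% FBS), no cells, measured at 540/590 nm. Rose Bengal sodium is the reference fluorophore for equivalence.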

[13] = qHTS assay to test for compound auto fluorescence at 590 nm (red) in HepG2 cell free culture (AID 720684)
How it was run: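 Cell-free; medium MEM + 10% FBS; compound or DMSO added by pintool; read Ex 540/Em 590 nm; Rose Bengal sodium as red reference fluorophore.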

[14] = qHTS assay to test for compound auto fluorescence at 460 nm (blue) in HepG2 cell free culture (AID 720685)
How it was run: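 Cell-free plates of MEM plus 10% FBS received 23 nL compound or DMSO vehicle; blue-channel (405/460 nm) intensity scored against triamterene as reference fluorophore.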

[15] = qHTS assay to test for compound auto fluorescence at 535 nm (green) in HepG2 cell free culture (AID 720686)
[16] = qHTS assay to test for compound auto fluorescence at 460 nm (blue) in HepG2 cells (AID 720687)
How it was run: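 Blue-channel autofluorescence (Ex/Em 405/460 nm, triamterene-equivalent) was measured after 1 hr compound exposure at 37 C, 5% CO2. Cells were HepG2, plated overnight at 37 C in MEM plus 10% FBS.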

[17] = target: Glucocorticoid receptor (Homo sapiens) (UniProt P04150); assay: qHTS assay to identify small molecule antagonists of the glucocorticoid receptor (GR) signaling pathway (AID 720692; active means well fitted inhibition curve with a large enough effect in the signal ratio in the repeat runs, not every such curve was filed as active; inconclusive means weak or mixed curves, or effect the other way; inactive means no such curve, though single readings can be large or run the other way; the % refers to the signal ratio)
How it was run: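 Antagonism was scored as loss of dexamethasone-driven (5 nM final) reporter signal in HeLa cells bearing a glucocorticoid response element–beta-lactamase construct, after 18 h compound exposure at 37 C and 2 h FRET substrate loading.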

[18] = qHTS assay for small molecule disruptors of the mitochondrial membrane potential (AID 720635); further: potency means the concentration at half of the fitted maximal effect
How it was run: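 Mitochondrial membrane potential tracked with Mito-MPS dye, red aggregates (ex 540/em 590 nm) against green monomers (ex 490/em 535 nm). Compound treatment 1 hr at 37C, dye 30 min in HepG2.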

[19] = target: Glucocorticoid receptor (Homo sapiens) (UniProt P04150); assay: qHTS assay to identify small molecule agonists of the glucocorticoid receptor (GR) signaling pathway (AID 720691; active means well fitted activation curve with a large enough effect in the signal ratio in the repeat runs, not every such curve was filed as active; inconclusive means weak or mixed curves, or effect the other way; inactive means no such curve, though single readings can be large or run the other way; the % refers to the signal ratio; further: potency means the concentration at half of the fitted maximal effect)
How it was run: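 Steps: seed GR-bla HeLa cells, incubate 4 h at 37 C/5% CO2; pin-transfer DMSO-dissolved compounds; incubate 18 h at 37 C; add LiveBLAzer B/G FRET substrate; after 2 h at room temperature, measure fluorescence.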

Measured: Potency

Sequence of Glucocorticoid receptor (Homo sapiens) (P04150 whole entry, looked up): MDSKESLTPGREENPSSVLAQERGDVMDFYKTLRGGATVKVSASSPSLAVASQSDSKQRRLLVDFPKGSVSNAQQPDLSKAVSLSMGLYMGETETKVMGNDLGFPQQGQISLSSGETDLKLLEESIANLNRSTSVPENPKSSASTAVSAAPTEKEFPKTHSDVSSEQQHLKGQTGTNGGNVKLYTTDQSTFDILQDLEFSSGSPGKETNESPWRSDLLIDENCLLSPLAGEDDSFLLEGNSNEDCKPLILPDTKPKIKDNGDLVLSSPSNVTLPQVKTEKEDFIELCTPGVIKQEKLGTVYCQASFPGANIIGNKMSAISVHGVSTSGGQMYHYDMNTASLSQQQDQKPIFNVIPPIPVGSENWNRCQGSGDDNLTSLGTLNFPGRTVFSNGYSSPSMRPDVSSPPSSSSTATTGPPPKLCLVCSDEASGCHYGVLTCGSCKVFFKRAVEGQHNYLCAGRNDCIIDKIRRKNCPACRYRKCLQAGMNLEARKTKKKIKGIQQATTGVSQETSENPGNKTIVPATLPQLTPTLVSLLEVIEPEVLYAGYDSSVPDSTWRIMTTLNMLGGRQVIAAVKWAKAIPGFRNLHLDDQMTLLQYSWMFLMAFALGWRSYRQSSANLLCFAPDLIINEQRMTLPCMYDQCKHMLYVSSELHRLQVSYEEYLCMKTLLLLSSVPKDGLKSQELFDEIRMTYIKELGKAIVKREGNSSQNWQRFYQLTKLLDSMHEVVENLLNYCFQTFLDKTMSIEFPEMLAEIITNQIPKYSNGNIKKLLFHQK

Cc1cc(S(=O)(=O)O)ccc1N=Nc1c(O)ccc2ccccc12
active: [3] 48.6 µM
not listed: [17] | [18] | [19]
inactive: all other assays above

CC1=CC(O)CC(C)(C)C1 (centres undefined)
not listed: [18] | [19]
inactive: all other assays above

O=C(O)c1cccnc1C(=O)O
not listed: [17] | [18] | [19]
inactive: all other assays above

C=CC(=O)NCOCC(C)C
not listed: [5] | [17] | [19]
inactive: all other assays above

CCCOc1ccc(S(=O)(=O)N2CCN(CC)CC2)cc1-c1nc2c(CC)n(Cc3ccccn3)nc2c(=O)[nH]1
not listed: [13] | [17] | [18]
inactive: all other assays above

Cc1cc(O)c2c(O)c3c(O)cccc3cc2c1
active: [18] 18.8 µM
not listed: [4] | [17] | [19]
inactive: all other assays above

CCC1(C)CC(=O)NC1=O (centres undefined)
not listed: [13] | [17] | [18]
inactive: all other assays above

CC[C@H](NC(=O)c1cc(F)ccc1NS(=O)(=O)c1cccc2cccnc12)c1ccccc1
active: [18] 2.05 µM
not listed: [4] | [17] | [19]
inactive: all other assays above

CCCCC(CC)COC(=O)COc1ccc(Cl)cc1C (centres undefined)
not listed: [9] | [17] | [18] | [19]
inactive: all other assays above

O=C(CCC1CCN(Cc2ccccc2)CC1)c1ccc2c(c1)NCCCC2
not listed: [17] | [18] | [19]
inactive: all other assays above

CCCCCCCCCCOS(=O)(=O)O
not listed: [13] | [17] | [18] | [19]
inactive: all other assays above

COCC(O)CO (centres undefined)
not listed: [17] | [18]
inactive: all other assays above

CC1(C)O[C@@H]2C[C@H]3[C@@H]4CCC5=CC(=O)C=C[C@]5(C)[C@H]4[C@@H](O)C[C@]3(C)[C@]2(C(=O)CO)O1
active: [1] 0.0119 µM | [19] 0.0301 µM [inconclusive]
not listed: [13] | [17] | [18]
inactive: all other assays above

CO[Si](C)(OC)OC
not listed: [13] | [18]
inactive: all other assays above

Nc1ccc(S(=O)(=O)O)c(N)c1
not listed: [5] | [18]
inactive: all other assays above

O=C(O)c1snc(Cl)c1Cl
not listed: [5] | [17] | [18] | [19]
inactive: all other assays above

COC(OC)(C(=O)c1ccccc1)c1ccccc1
not listed: [18]
inactive: all other assays above

COC(=O)CC(=O)C(C)(C)C
not listed: [5] | [16] | [17] | [19]
inactive: all other assays above

OC(CCCN1CCCCC1)(c1ccccc1)c1ccccc1
not listed: [9] | [17] | [18] | [19]
inactive: all other assays above

NC(=O)Cn1c(=O)cc(CCN2CCN(c3nccc4sccc34)CC2)c2ccc(F)cc21
not listed: [18]
inactive: all other assays above

O=Cc1c(Cl)cccc1Cl
not listed: [17] | [18]
inactive: all other assays above

O=C(O)C(Cc1cc(I)c(O)c(I)c1)c1ccccc1 (centres undefined)
not listed: [7] | [16] | [17] | [19]
inactive: all other assays above

CC(CCO)CCc1ccccc1 (centres undefined)
not listed: [5] | [16] | [17]
inactive: all other assays above

CC(C)C(OC(=O)c1ccccc1)C(C)(C)COC(=O)c1ccccc1 (centres undefined)
active: [18] 27.3 µM
not listed: [4] | [16] | [17] | [19]
inactive: all other assays above

N#C/C(=C1/SC[C@@H](c2ccc(Cl)cc2Cl)S1)n1ccnc1
active: [18] 26.6 µM
not listed: [4] | [5] | [17]
inactive: all other assays above

Cc1cc2nc3ccc(=[N+](C)C)cc-3sc2cc1N
active: [2] 7.5 µM | [18] 3.76 µM
not listed: [3] | [4] | [17] | [19]
inactive: all other assays above

COCCOC(=O)C1=C(C)NC(C)=C(C(=O)OC/C=C/c2ccccc2)C1c1cccc([N+](=O)[O-])c1 (centres undefined)
active: [18] 10.6 µM
not listed: [2] | [4] | [13] | [16] | [17]
inactive: all other assays above

N#C[C@@H]1C[C@@H]2C[C@@H]2N1C(=O)[C@@H](N)C12CC3CC(CC(O)(C3)C1)C2
not listed: [4] | [5] | [17]
inactive: all other assays above

CCCCCCOC(=O)CCCCCCCC(=O)OCCCCCC
not listed: [2] | [9] | [16] | [17]
inactive: all other assays above

C[C@]12CCC(=O)C=C1C=C[C@@H]1[C@@H]2CC[C@@]2(C)[C@H]1CC[C@@]21CCC(=O)O1
not listed: [2] | [5] | [13] | [17]
inactive: all other assays above

CN(C(=O)C(Cl)Cl)c1ccc(OC(=O)c2ccco2)cc1
not listed: [4] | [9] | [18] | [19]
inactive: all other assays above

Fc1ccccc1[C@@H](F)COC1CCC(Nc2ncnc3[nH]ncc23)CC1 (some centres undefined)
active: [18] 2.73 µM
not listed: [3] | [17]
inactive: all other assays above
